The record followed here is article PMC7862700, “An all-to-all approach to the identification of sequence-specific readers for epigenetic DNA modifications on cytosine”.

What all share (assay): DAPPL (digital affinity profiling via proximity ligation, sequencing); 10 mM Tris-HCl pH 7.5, 50 mM NaCl, 1 mM DTT, 4% glycerol, room temperature, 30 min; GST-TFs on glutathione beads, 16-mer random dsDNA library, 0.1% formaldehyde crosslink after washing; high values mean tight binding
Common to all, as to conditions: protein: recombinant; tags: N-terminal GST; dsDNA, one strand shown

The target in assay [1] is T1, FLI1 (Homo sapiens, UniProt Q01543 1-452).
T1 sequence: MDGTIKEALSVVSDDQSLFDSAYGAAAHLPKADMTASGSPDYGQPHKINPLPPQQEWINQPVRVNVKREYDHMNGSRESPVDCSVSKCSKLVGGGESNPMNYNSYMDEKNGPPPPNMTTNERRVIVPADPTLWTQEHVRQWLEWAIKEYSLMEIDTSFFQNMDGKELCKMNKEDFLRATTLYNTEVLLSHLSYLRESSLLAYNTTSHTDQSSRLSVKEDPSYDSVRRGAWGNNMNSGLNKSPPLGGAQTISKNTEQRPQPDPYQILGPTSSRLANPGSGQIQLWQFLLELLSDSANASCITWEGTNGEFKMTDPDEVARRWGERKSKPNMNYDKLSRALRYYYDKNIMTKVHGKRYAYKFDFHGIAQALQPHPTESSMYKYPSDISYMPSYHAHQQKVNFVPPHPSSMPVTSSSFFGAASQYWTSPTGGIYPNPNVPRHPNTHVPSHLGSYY
In outline:
(§1)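 After expression in yeast as GST fusions, human transcription factors were bound to glutathione beads, DNA-barcoded and mixed with a tag-only sample. The pools were incubated with 200 nmole of a 16-mer random double-stranded DNA library in Tris/NaCl/DTT/glycerol buffer (30 min, room temperature), washed and crosslinked with 0.1% formaldehyde. Proximity ligation with BsaI/T4 ligase ran for 1 h at 37 °C, before PCR amplification and sequencing on an Illumina NextSeq500. Binding signal is a hexamer's read frequency for a factor divided by its frequency for the tag-only sample.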

Assay [2] addresses T2, ELK1 (Homo sapiens, UniProt P19419 1-428).
T2 sequence: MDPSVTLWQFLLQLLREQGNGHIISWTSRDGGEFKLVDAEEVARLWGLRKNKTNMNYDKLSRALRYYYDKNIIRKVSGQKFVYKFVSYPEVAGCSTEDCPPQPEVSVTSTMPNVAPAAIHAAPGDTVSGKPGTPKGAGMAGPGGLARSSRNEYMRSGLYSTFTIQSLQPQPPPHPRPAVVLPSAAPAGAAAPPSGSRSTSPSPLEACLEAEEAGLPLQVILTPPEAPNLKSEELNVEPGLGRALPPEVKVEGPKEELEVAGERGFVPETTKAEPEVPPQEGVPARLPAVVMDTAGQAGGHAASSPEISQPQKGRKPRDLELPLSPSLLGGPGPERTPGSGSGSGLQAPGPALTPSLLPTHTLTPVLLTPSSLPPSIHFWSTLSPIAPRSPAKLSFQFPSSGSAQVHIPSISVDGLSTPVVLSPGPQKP
Put shortly:
as §1

Assay [3] addresses T3, GABPA (Homo sapiens, UniProt Q06546 1-454).
T3 sequence: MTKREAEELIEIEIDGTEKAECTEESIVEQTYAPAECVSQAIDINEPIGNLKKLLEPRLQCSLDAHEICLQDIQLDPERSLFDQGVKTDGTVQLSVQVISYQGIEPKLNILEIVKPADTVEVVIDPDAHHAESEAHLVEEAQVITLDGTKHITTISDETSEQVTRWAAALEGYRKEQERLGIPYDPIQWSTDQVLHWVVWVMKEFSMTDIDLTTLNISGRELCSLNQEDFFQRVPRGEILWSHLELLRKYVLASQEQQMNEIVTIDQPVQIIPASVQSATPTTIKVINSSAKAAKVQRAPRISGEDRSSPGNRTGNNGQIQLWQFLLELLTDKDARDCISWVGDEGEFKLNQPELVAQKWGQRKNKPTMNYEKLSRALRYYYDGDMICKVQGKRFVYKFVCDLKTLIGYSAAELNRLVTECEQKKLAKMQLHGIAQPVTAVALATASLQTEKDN
In outline: as §1

The target of assay [4] is T4, ERG (Homo sapiens, UniProt P11308 1-479).
T4 sequence: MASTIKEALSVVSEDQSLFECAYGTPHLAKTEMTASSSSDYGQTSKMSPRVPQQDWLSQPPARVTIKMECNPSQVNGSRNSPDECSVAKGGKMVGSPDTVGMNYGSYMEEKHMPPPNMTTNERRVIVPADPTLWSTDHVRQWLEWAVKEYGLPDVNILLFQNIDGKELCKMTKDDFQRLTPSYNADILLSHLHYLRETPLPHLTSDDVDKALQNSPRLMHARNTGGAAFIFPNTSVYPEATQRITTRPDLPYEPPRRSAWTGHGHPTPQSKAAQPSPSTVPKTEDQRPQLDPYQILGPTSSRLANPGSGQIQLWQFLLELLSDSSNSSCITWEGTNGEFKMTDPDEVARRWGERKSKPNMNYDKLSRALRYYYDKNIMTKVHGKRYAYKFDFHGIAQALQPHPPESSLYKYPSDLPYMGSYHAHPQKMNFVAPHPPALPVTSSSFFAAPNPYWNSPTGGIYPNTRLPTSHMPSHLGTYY
In outline: as §1

Assay [5] addresses ELF1 (Homo sapiens, UniProt P32519 1-619). Put shortly:
as §1

Assay [6] deals with T5, EHF (Homo sapiens, UniProt Q9NZC4 1-300).
T5 sequence: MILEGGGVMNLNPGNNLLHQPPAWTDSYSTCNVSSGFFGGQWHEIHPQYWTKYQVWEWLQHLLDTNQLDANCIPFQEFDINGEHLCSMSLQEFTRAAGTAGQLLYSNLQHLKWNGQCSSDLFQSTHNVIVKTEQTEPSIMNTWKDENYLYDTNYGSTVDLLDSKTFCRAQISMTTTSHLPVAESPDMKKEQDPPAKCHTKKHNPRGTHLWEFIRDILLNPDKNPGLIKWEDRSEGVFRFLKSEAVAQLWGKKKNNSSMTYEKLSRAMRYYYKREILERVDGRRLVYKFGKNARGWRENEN
In outline:
as §1

The target of assay [7] is SPI1 (Homo sapiens, UniProt P17947 1-270). In outline: as §1
In assay [8] the target is SPIB (Homo sapiens, UniProt Q01892 1-262). Put shortly:
as §1

The target of assay [9] is T6, ELK3 (Homo sapiens, UniProt P41970 1-407).
T6 sequence: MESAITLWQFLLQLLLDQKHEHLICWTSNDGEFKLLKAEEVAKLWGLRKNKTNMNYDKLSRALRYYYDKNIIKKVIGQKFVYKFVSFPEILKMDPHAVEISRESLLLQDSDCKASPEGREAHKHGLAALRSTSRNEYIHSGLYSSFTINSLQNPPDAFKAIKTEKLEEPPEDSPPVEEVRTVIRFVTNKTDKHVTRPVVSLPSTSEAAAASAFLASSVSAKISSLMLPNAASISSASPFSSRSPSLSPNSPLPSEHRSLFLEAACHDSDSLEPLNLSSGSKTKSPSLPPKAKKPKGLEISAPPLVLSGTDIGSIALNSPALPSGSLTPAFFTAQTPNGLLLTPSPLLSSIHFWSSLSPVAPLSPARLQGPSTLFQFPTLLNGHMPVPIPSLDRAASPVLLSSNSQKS
In outline: as §1

ELF1, sequence (P32519 whole entry): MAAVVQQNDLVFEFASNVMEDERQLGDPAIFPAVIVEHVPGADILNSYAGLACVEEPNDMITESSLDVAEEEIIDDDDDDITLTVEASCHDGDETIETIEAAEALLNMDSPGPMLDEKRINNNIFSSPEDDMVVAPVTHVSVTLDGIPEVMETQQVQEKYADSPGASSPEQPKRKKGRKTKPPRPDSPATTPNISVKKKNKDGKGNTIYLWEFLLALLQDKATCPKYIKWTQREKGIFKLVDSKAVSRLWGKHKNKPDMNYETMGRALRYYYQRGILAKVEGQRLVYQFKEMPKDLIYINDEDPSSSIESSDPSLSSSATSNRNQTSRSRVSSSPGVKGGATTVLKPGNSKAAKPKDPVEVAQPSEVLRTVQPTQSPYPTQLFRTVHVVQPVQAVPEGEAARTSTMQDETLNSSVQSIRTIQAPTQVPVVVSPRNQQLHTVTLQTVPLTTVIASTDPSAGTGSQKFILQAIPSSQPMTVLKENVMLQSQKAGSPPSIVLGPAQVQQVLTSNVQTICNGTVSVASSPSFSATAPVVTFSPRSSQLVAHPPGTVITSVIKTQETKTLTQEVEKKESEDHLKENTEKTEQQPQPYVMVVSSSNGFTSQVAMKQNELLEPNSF
SPIB, sequence (Q01892 whole entry): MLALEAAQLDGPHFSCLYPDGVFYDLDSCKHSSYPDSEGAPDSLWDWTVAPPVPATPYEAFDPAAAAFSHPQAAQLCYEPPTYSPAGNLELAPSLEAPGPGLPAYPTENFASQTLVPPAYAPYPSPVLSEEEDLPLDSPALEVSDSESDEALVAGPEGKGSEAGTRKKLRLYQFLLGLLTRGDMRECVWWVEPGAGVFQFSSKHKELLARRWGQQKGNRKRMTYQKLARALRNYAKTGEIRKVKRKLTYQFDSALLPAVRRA

On to ACACCT, for which the binding signal in [1] is 1.1 fold enrichment (6-mer frequency, TF over GST control); in assay [2] it was 1.09 fold enrichment (6-mer frequency, TF over GST control); in assay [3] it was 1.04 fold enrichment (6-mer frequency, TF over GST control); in [4], 1.12 fold enrichment (6-mer frequency, TF over GST control); in [5], 1.07 fold enrichment (6-mer frequency, TF over GST control); in assay [6], 1.13 fold enrichment (6-mer frequency, TF over GST control). In addition, the binding signal is 1.09 fold enrichment (6-mer frequency, TF over GST control) in assay [7]; 1.03 fold enrichment (6-mer frequency, TF over GST control) in [8]; 1.06 fold enrichment (6-mer frequency, TF over GST control) in [9].
As to ATACTG, the binding signal in assay [1] was 1.1 fold enrichment (6-mer frequency, TF over GST control); in assay [2], 1.09 fold enrichment (6-mer frequency, TF over GST control); in assay [3], 1.16 fold enrichment (6-mer frequency, TF over GST control); in assay [4], 1.06 fold enrichment (6-mer frequency, TF over GST control); in assay [5], 1.09 fold enrichment (6-mer frequency, TF over GST control); in [6], 1.1 fold enrichment (6-mer frequency, TF over GST control). Further, the binding signal in assay [7] was 1.14 fold enrichment (6-mer frequency, TF over GST control); in assay [9], 1.14 fold enrichment (6-mer frequency, TF over GST control).
Consider ACCCCA, for which the binding signal is 1.05 fold enrichment (6-mer frequency, TF over GST control) in assay [1]; 1.12 fold enrichment (6-mer frequency, TF over GST control) in [2]; 1.15 fold enrichment (6-mer frequency, TF over GST control) in [3]; 1.08 fold enrichment (6-mer frequency, TF over GST control) in [4]; 1.11 fold enrichment (6-mer frequency, TF over GST control) in [5]; 1.11 fold enrichment (6-mer frequency, TF over GST control) in assay [6]. For the same sequence, the binding signal in [7] is 1.08 fold enrichment (6-mer frequency, TF over GST control); in assay [8] it was 1.05 fold enrichment (6-mer frequency, TF over GST control); in assay [9], 1.02 fold enrichment (6-mer frequency, TF over GST control).
On to TTACGT, for which the binding signal in assay [1] was 1.19 fold enrichment (6-mer frequency, TF over GST control); in [2] it was 1.09 fold enrichment (6-mer frequency, TF over GST control); in assay [3], 1.2 fold enrichment (6-mer frequency, TF over GST control); in assay [4] it was 1.07 fold enrichment (6-mer frequency, TF over GST control); in assay [5] it was 1.07 fold enrichment (6-mer frequency, TF over GST control); in assay [6], 1.1 fold enrichment (6-mer frequency, TF over GST control). In addition, the binding signal was 1.09 fold enrichment (6-mer frequency, TF over GST control) in assay [7] and 1.05 fold enrichment (6-mer frequency, TF over GST control) in assay [9].
For the sequence GATATG, the binding signal in [1] is 1.15 fold enrichment (6-mer frequency, TF over GST control); in [2], 1.06 fold enrichment (6-mer frequency, TF over GST control); in assay [3] it was 1.07 fold enrichment (6-mer frequency, TF over GST control); in [4], 1.11 fold enrichment (6-mer frequency, TF over GST control); in assay [5], 1.03 fold enrichment (6-mer frequency, TF over GST control); in assay [6] it was 1.12 fold enrichment (6-mer frequency, TF over GST control). For the same sequence, the binding signal was 1.06 fold enrichment (6-mer frequency, TF over GST control) in [7] and 1.04 fold enrichment (6-mer frequency, TF over GST control) in assay [9].
Consider GTACTC, for which the binding signal in assay [1] is 1.06 fold enrichment (6-mer frequency, TF over GST control); in [2] it was 1.09 fold enrichment (6-mer frequency, TF over GST control); in assay [3], 1.16 fold enrichment (6-mer frequency, TF over GST control); in [4], 1.09 fold enrichment (6-mer frequency, TF over GST control); in [5], 1.16 fold enrichment (6-mer frequency, TF over GST control); in [6], 1.08 fold enrichment (6-mer frequency, TF over GST control). The binding signal in [7] is 1.01 fold enrichment (6-mer frequency, TF over GST control); in assay [9], 1.18 fold enrichment (6-mer frequency, TF over GST control).
For the sequence TGTACG, the binding signal in [1] is 1.18 fold enrichment (6-mer frequency, TF over GST control); in assay [2], 1.23 fold enrichment (6-mer frequency, TF over GST control); in [3], 1.08 fold enrichment (6-mer frequency, TF over GST control); in assay [4], 1.15 fold enrichment (6-mer frequency, TF over GST control); in assay [5], 1.11 fold enrichment (6-mer frequency, TF over GST control); in assay [6], 1.12 fold enrichment (6-mer frequency, TF over GST control). In addition, the binding signal in assay [7] was 1.19 fold enrichment (6-mer frequency, TF over GST control); in assay [8] it was 1.1 fold enrichment (6-mer frequency, TF over GST control); in assay [9], 1.23 fold enrichment (6-mer frequency, TF over GST control).
As for ACGACG, the binding signal in assay [1] was 1.15 fold enrichment (6-mer frequency, TF over GST control); in assay [2], 1.15 fold enrichment (6-mer frequency, TF over GST control); in assay [3], 1.22 fold enrichment (6-mer frequency, TF over GST control); in assay [4], 1.1 fold enrichment (6-mer frequency, TF over GST control); in [5], 1.09 fold enrichment (6-mer frequency, TF over GST control); in assay [6], 1.1 fold enrichment (6-mer frequency, TF over GST control). In addition, the binding signal is 1.11 fold enrichment (6-mer frequency, TF over GST control) in assay [7] and 1.15 fold enrichment (6-mer frequency, TF over GST control) in assay [9].
